Assay outcomes as filed in PubChem BioAssay.
CBFb-RUNX1 inh = CBF-beta/RUNX1 interaction disruption; AlphaScreen CBFb-His/RUNX1-biotin binding, biochemical; Potency, µM (highest dose often 59.8 µM), for the others: at the top dose activity, negative = inhibition, hits mostly inhibitors; 230,000 tested, under 10 active; AID 1477; also: % of control where 0% means no effect
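CBF-beta (His) and RUNX1 (biotin), 30 nM each; 20 min preassociation; + compound, 15 min; + beads 50 ng each (Ni, streptavidin), 90 min; RT; AlphaScreen read.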
MBNL1 CUG block = MBNL1-poly(CUG) RNA binding inhibition. Q9NR56. TR-FRET MBNL1-His/biotin-(CUG)12 binding, 665/545 ratio. Potency, µM (series often up to 57.5 µM), for inactives: at the top dose activity change, negative = inhibition, hits mostly inhibitors. actives 0.036% (n = 280,000). AID 2675; active = well fitted inhibition curve with a large enough effect in the signal ratio, with a control signal flat, not every such curve was filed as active; inconclusive = small, poorly fitted or top-dose-only effect, or effect the other way, or a change in a side signal; inactive = no such curve, though single readings can be large or run the other way; the % refers to the signal ratio; also: potency is read from the fitted curve at half-maximal effect; % is scaled to controls: 0 for no effect and ±100 for the full control effect
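Compounds (final 92 nM to 58 uM) are added to His-tagged MBNL1 and biotin-(CUG)12, then terbium anti-His antibody and streptavidin-XL665 (5 nM final). After 60 min at room temperature, the 665/545 nm ratio is read.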
Six1-Eya2 blk = blocks human Six1 binding to Eya2. Q15475+O00167. AlphaScreen GST-Six1/His-Eya2 binding, biochemical; active compounds read low. activity change, % (no concentration beside the values). actives 0.56% (n = 360,000). AID 651725; in the data active = activity change below about -65%; inconclusive = mostly about -30% to -63%; also: % is scaled to controls: 0 for no effect and ±100 for the full control effect
Target sequence (O00167 whole entry, looked up): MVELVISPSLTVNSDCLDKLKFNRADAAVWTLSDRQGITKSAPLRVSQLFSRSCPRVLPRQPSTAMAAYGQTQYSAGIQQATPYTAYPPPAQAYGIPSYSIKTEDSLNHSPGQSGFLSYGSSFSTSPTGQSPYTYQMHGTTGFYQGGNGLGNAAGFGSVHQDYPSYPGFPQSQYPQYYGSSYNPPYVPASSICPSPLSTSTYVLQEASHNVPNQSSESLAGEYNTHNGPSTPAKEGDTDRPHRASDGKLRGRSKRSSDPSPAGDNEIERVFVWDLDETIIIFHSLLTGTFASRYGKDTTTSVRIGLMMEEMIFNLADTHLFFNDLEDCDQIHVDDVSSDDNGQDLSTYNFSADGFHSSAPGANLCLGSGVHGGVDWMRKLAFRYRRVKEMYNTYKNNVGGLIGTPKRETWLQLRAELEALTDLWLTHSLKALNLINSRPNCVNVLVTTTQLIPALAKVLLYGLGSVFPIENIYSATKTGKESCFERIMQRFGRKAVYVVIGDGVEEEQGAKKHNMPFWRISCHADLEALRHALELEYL
Target sequence (Q15475 whole entry, looked up): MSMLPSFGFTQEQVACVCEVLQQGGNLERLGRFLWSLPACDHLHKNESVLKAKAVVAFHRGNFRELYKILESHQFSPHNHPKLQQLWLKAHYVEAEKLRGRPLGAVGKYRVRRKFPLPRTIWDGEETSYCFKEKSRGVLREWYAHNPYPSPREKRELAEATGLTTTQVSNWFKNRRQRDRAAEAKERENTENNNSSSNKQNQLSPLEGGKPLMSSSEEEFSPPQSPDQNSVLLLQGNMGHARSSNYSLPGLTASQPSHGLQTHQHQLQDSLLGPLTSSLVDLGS
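Six1/Eya2 binding was read as AlphaScreen signal after compounds were pinned into GST-Six1 plus His-tagged Eya2 (5X stock 250/500 nM) in pH 8.0 Tris/NaCl/TCEP buffer, beads added, then incubated 1 h, 37 C, dark.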
VP16 counter = inhibits Gal4-VP16 luciferase reporter, ROR gamma counter-screen; Drosophila S2 Gal4-VP16 UAS-luciferase, luminescence, 20 h; Potency, µM (top dose mostly 53.6 µM), for inactives: at the highest dose activity, negative = inhibition, hits mostly inhibitors; actives 3.5% (n = 310,000);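 also: Gal4-VP16 expression switched on by copper sulfate through the metallothionein promoter; potency is read from the fitted curve at half-maximal effect; % is scaled to controls: 0 for no effect and ±100 for the full control effect; nearly all actives have a fitted effect of over 50% in size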
CtBP-E1A inh = blocks the CtBP interaction with E1A; activity change, % (test concentration not listed); AlphaScreen GST-E1A/His-CtBP binding, 1536-well; active compounds read low; actives 0.49% (n = 340,000); in the data active = activity change below about -65%; inconclusive = mostly about -30% to -63%; also: % is scaled to controls: 0 for no effect and ±100 for the full control effect
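Steps: dispense buffer (Tris pH 8.0, NaCl 300 mM, TCEP 1 mM, BSA, Tween 20); add 5X protein mix (GST-E1A, His-CtBP, 125 nM each); pin 23 nL compound; 2 h at 37 °C, dark; add 5X beads (50 ug/mL); 1 h; read.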
RORgamma inh = inhibitors of mouse ROR gamma transcriptional activity; P51450; actives 5.4% (n = 310,000); Potency, µM (highest dose often 53.6 µM), without a hit: top-dose activity change, negative = inhibition, hits mostly inhibitors; Drosophila S2 Gal4-RORgamma UAS-luciferase reporter, 20 h; also: potency is read from the fitted curve at half-maximal effect; % is scaled to controls: 0 for no effect and ±100 for the full control effect; nearly all actives have a fitted effect of over 60% in size
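Stably transfected Drosophila Schneider cells are the test system, with ROR gamma fused to Gal4 and luciferase under UAS control; luminescence is read after 20 hr of 700 uM copper sulfate induction at ambient temperature.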
* hit, by the source's call; ? = inconclusive; · = not tested or not shown; [ ] = remark or other dose. This is a sample that favours compounds with a hit; in the whole collection about 5.5% have one here. Unless noted, calls follow the shape of the dose curve; as a rule, active = well fitted curve in the direction sought with a large enough effect; inconclusive = small, poorly fitted or top-dose-only effect, or another doubt; inactive = no such curve, though single readings can be large; an effect the other way counts as inactive or inconclusive.

SMILES	CBFb-RUNX1 inh	MBNL1 CUG block	Six1-Eya2 blk	VP16 counter	CtBP-E1A inh	RORgamma inh
COc1cccc(/C=N/NC(=O)c2ccc3nc[nH]c3c2)c1O	-10.7%	6.9%	-86.8*	-10.9%	-96.1*	-24.7%
CC(=O)Nc1ccc(NC(=O)C(C)OC(=O)CCCOc2ccc(Cl)cc2C)cc1 (centres undefined)	·	·	-1.8	·	-1.0	·
CC(C)NC(=O)c1onc(CSc2ccc(C(C)C)cc2)c1C(=O)O	-2.4%	5.0%	0.3	20µM*	5.2	?
Cc1ccc(N(NC(=O)C(O)(c2ccccc2)c2ccccc2)C(=O)CCl)cc1	1.7%	-4.3%	-4.8	7.94µM*	1.3	6.31µM*
COC(=O)Cc1[nH]n(-c2nc3ccccc3s2)c(=O)c1C(C)=O	-27.9%	1.9%	-4.2	-20.5%	-1.9	?
C[N+]1(CCOC(=O)C2(c3ccccc3)CCCC2)CCCCC1	3.5%	-0.7%	3.1	-10.4%	-3.6	0.3%
CC(=O)Nc1ccc(Nc2nc(C)c([N+](=O)[O-])c(Nc3ccccc3)n2)cc1	-18.2%	·	?	12.6µM*	-27.6	?
CCOC(=O)N1CCN(C(=O)CCCCCn2c(=S)[nH]c3cc4c(cc3c2=O)OCO4)CC1	-0.3%	111.0%	-13.9	-4.3%	11.5	-30.5%
CCN(CC)C1CC(=O)N(c2ccc(Br)cc2)C1=O (centres undefined)	·	-4.0%	5.1	17.8µM*	6.7	12.6µM*
O=C(c1ccccc1)N1CCN(C(=O)c2nn3c(C(F)(F)F)cc(-c4ccco4)nc3c2Br)CC1	·	?	-1.9	-17.4%	-13.9	19.4%
O=C(O)c1ccc(N=Nc2c(O)ccc3ncccc23)cc1	·	?	-93.9*	3.16µM*	·	1.12µM*
CCCCn1c(-c2ccoc2C)n[nH]c1=S	3.8%	-4.4%	11.8	-1.9%	12.8	3.1%
O=C(NC(NC(=S)Nc1ccccc1C(=O)O)C(Cl)(Cl)Cl)c1ccco1 (centres undefined)	2.2%	·	-16.7	-5.7%	-21.8	-23.3%
CSc1ccccc1NC(=O)COc1ccc(Cl)cc1Cl	25.5%	-12.7%	58.5	0.6%	57.2	?
O=C(Nc1ccc(Br)cc1Br)c1cccc2c1C(=O)N(C1CCCCC1)C2	·	-7.6%	0.4	-2.1%	7.6	0.9%
NC(=O)N=Nc1c2[nH]c3ccccc3nc-2c2ccccc12	0.8%	?	?	-29.6%	-69.1*	?
CN(C)CCn1c(=S)[nH]c2ncccc2c1=O	6.7%	-15.4%	2.9	-12.5%[10 µM]	3.8	-5.3%
Brc1ccc2[nH]c3c(N4CCc5ccccc5C4)ncnc3c2c1	1.6%	17.1%	-13.9	5.6%	-14.1	-20.1%
Cc1cccn2c(=O)c(C=C(C#N)C#N)c(N3CCN(c4cccc(Cl)c4)CC3)nc12	·	1.5%	-16.9	-6.3%	-14.0	37.9%
N#CC(=C(O)COC(=O)CCC1CCCCC1)c1nc2ccccc2[nH]1	·	·	-4.8	·	-2.8	·
O=C(COC(=O)COc1cccc(Br)c1)NCc1ccc2c(c1)OCO2	·	·	6.6	·	9.1	·
Cc1ccc(C(=O)NC(=S)N2CCN(C(=O)OC(C)(C)C)CC2)cc1Br	7.0%	-3.4%	4.4	1.12µM*	·	0.631µM*
C/C(=N\Nc1nc(C)cc(-c2ccccc2)n1)c1ccc(C)o1	-3.9%	13.3%	-16.8	10µM*	-13.4	5.01µM*
CC(C)CCn1c(COc2ccccc2)n[nH]c1=S	-6.4%	-0.4%	0.9	?	2.4	1.12µM*
O=C(NC(=S)Nc1ccc2c(c1)OCCO2)c1ccccc1F	-3.5%	1.5%	-5.3	?	28.9	10µM*
SMILES	CBFb-RUNX1 inh	MBNL1 CUG block	Six1-Eya2 blk	VP16 counter	CtBP-E1A inh	RORgamma inh
CC1(C(=O)NS(=O)(=O)c2cccc(OC(F)F)c2)CCN1C(=O)C/C=C/c1ccccc1 (centres undefined)	·	·	1.1	·	-6.7	·
O=[N+]([O-])c1cccc(-c2n[nH]c(=S)n2-c2ccccc2)c1	-5.1%	10.0%	-5.5	-7.8%	-26.8	7.08µM*
S=C(Nc1ccccc1Cl)N(Cc1ccccc1)Cc1ccccn1	?	-1.0%	-4.7	-4.8%[10 µM]	4.9	24.4%
CCC(C)NC(=O)CSc1nnc(-c2cc(OC)c(OC)c(OC)c2)c(-c2cc(OC)c(OC)c(OC)c2)n1 (centres undefined)	·	?	4.0	?	5.2	2.82µM*
Cc1ccc(/C=N/NC(=S)N2CCOCC2)cc1	2.5%	·	-18.8	0.891µM*	-12.1	0.562µM*
COc1cccc(OC)c1C(=O)NC(=S)Nc1ccc2c(c1)OCCO2	-7.7%	-5.4%	-6.3	-15.3%	2.7	12.6µM*
O=S(=O)(Nc1cccc(-c2cn3cccnc3n2)c1)c1ccc(-c2ccccc2)cc1	-7.2%	-2.4%	?	?	?	?
CC(C)NC(=O)C1(C)CCN1C(=O)c1ccccc1 (centres undefined)	·	·	6.3	·	1.9	·
CC(C)(C)c1ccc(OCC(O)CSc2ncn[nH]2)cc1 (centres undefined)	3.5%	-1.5%	-1.3	5.62µM*	-6.5	10µM*
CCCc1nc(SCC(=O)Nc2nnc(CC)s2)c2c(=O)n(C)c(=O)n(C)c2n1	·	-4.6%	4.3	5.01µM*	-2.3	-21.0%
CCOc1cc(-c2n[nH]c(=S)n2Cc2ccccc2)ccc1OC(F)F	·	·	-11.0	·	·	·
CCOC(=O)C(=Cc1cc(=O)c(OC)co1)C(=O)OCC	11.2%	-5.1%[11.5 µM]	1.5	5.01µM*	9.4	4.47µM*
O=C(Nc1cccs1)Nc1nnc([C@@H]2C[C@H](O)[C@@H](CO)O2)s1	·	·	-5.6	·	-4.4	·
CC(Sc1nnc(NC2CCCCC2)s1)C(=O)Nc1ccc2c(c1)C(=O)c1ccccc1C2=O (centres undefined)	-13.5%	?	-75.2*	0.0%	0.0	-8.6%
COc1ccc(/C=C/C(=O)c2ccc(O)cc2O)cc1	·	·	·	?	·	0.0398µM*
CC(C)OCCCNc1nc(Cl)nc2c1cnn2C	·	·	-13.3	·	3.1	·
CC1CCC2(CC1)NC(=O)N(CC(=O)Nc1cccnc1Cl)C2=O (centres undefined)	·	·	7.9	·	-1.4	·
O=C1CCCN1c1ccc(C(=O)N(Cc2nnc(-c3ccc(Cl)cc3)o2)C2CC2)cc1	·	·	-14.0	·	5.4	·
COC(=O)c1ccc(Nc2ncnc3c2cnn3-c2cccc(C)c2)cc1	·	1.0%	11.1	-0.4%	-0.5	9.7%
Cc1ccc(CNCCCSc2nc(C)cc(C)n2)cc1	·	6.5%	0.9	2µM*	2.3	?
O=C(CN1CCCCC1)NNc1nc(-c2ccccc2)c2cc(Cl)ccc2n1	-4.8%	7.4%	-1.7	3.98µM*	0.5	5.01µM*
Cc1ccc(OCCSCc2nc3ccccc3[nH]2)cc1	2.8%	-1.8%	-1.5	?	-2.9	-31.4%
O=C(N/N=C/c1ccccc1O)NC12CC3CC(CC(C3)C1)C2	·	-6.8%	1.1	15.8µM*	-7.2	?
CCn1c(C(C)NC(=O)c2ccc(Cl)cc2)n[nH]c1=S (centres undefined)	3.7%	4.9%	5.1	-2.8%[10 µM]	-11.0	7.08µM*
CC(=O)Nc1ccccc1OCC(=O)c1cc(C)n(Cc2cccs2)c1C	-10.8%	-6.5%	-13.5	1.26µM*	-7.4	-38.0%
